Experimental data reported in PubChem BioAssay.

Each compound was assayed against PEG-3 (UniProt Q6IN02) (assay: Peg3 promoter luciferase inhibitors, potency, dose response, cell-based, HeLa, CREF/GAPDH counter-screen panel (AID 624167)). Conditions: CREF/GAPDH counter-screens; HeLa PEG-Prom luciferase reporter, overnight, run 1, dose range 1, at 100 µM (top of the series) unless noted.
Sequence of PEG-3 (Q6IN02 whole entry, looked up): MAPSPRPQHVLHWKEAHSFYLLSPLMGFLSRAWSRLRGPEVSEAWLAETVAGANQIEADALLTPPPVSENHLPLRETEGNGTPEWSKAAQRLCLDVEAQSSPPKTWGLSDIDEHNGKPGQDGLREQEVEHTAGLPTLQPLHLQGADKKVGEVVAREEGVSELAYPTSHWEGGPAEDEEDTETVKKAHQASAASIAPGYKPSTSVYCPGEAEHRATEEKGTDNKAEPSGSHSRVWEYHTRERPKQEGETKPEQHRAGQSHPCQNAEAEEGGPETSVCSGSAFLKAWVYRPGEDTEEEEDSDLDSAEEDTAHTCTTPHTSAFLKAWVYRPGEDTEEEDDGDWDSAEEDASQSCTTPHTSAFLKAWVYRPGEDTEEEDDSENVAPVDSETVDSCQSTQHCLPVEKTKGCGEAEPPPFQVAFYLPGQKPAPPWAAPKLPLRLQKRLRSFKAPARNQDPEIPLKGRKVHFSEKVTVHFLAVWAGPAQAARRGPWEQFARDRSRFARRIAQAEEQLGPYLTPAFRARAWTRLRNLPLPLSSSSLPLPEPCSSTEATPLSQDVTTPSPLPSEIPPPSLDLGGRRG

| SMILES | inhibition |
| --- | --- |
| CCOc1ccc(OCc2cccc(C(=O)O)c2)cc1 | 91.5% |
| O=C(O)c1ccc(N/N=C/c2ccc3c(c2)OCO3)cc1 | 98% |
| COc1ccc(C(=O)NNC(=O)c2ccccn2)cc1 | 102% |
| CN(C)S(=O)(=O)c1ccc(-c2csc(N/N=C/c3ccc(O)cc3)n2)cc1 | 99.1% |
| O=C(Nc1ccccc1C(=O)Nc1nnc(C(F)(F)F)s1)c1ccccc1 | 93% |
| C/C(=N\NC(=O)c1cc(C2CC2)nc2ccccc12)c1ccc(O)cc1O | 59.9% |
| COc1cc(NS(C)(=O)=O)ccc1Nc1c2ccccc2nc2ccccc12 | 102% |
| CC1CCCN(c2ncnc3c2cnn3-c2ccc(Cl)cc2)C1 (stereo not given) | 98.9% |
| Cc1ccc(-c2nc(-c3ccccn3)no2)cc1Cl | 102% |
| COc1ccc(CCN2C(=O)C=CC2=O)cc1OC | 102% |
| Cc1cc(Br)ccc1NC(=O)CNC(=O)Cn1ncc(Cl)c(Cl)c1=O | 99.8% |
| CN(C)c1ccc(/C=C2\SC(=O)N(CCc3nnc(N)s3)C2=O)cc1 | 62% |
| Cc1oc(-c2ccc3c(c2)OCCO3)cc1C(=O)O | 101% |
| O=C(NC(=O)c1ccccc1)Nc1ccccn1 | 98.8% |
| O=C(COc1ccc(Cl)cc1Cl)Nc1ccccn1 | 94% |
| O=C(CCl)N1c2ccccc2Sc2ccc3ccccc3c21 | 99.4% |
| Cc1nc(SCC(=O)Nc2nc3ccccc3s2)c(C#N)c(C)c1C | 95.4% |
| CC(=O)NC(c1ccc(N(C)C)cc1)c1cc(Cl)c2cccnc2c1O (stereo not given) | 76.1% |
| CCC(c1ccc(O)c(O)c1)C(CC)c1ccc(O)c(O)c1 (stereo not given) | 102% |
| CCSc1nc2ccccc2n1C(=O)/C=C\c1ccc(OC)c(OC)c1 | 99.4% |
